Assay results as given in PubChem BioAssay (NCI).
This is part of a sample that, as a whole, favours compounds with a hit. Of some 83,000 tested, about 20% had one in any assay.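 Values shown are percent growth following 48 h exposure of cells in 96-well plates to a single concentration of compound; below 10 was considered active.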 A number with no mark means an inactive call. The source made the active and inactive calls.

Legend:
Assay in all cases: NCI-60 one-dose screen, 48 h (100 = growth as untreated, 0 = no growth, -100 = all killed)
Details in all cases: 10 µM unless noted
HT29 colon = test system: HT29 colon
SNB-75 CNS = test system: SNB-75 CNS
SNB-19 CNS = test system: SNB-19 CNS
U251 CNS = test system: U251 CNS
PC-3 prostate = test system: PC-3 prostate
SK-MEL-5 melanoma = test system: SK-MEL-5 melanoma
UACC-62 melanoma = test system: UACC-62 melanoma
LOX IMVI melanoma = test system: LOX IMVI melanoma
SK-MEL-28 melanoma = test system: SK-MEL-28 melanoma
SN12C renal = test system: SN12C renal
UO-31 renal = test system: UO-31 renal
TK-10 renal = test system: TK-10 renal
ACHN renal = test system: ACHN renal
CAKI-1 renal = test system: CAKI-1 renal
A498 renal = test system: A498 renal
CCRF-CEM leukemia = test system: CCRF-CEM leukemia
MOLT-4 leukemia = test system: MOLT-4 leukemia
SK-MEL-2 melanoma = test system: SK-MEL-2 melanoma
EKVX NSCLC = test system: EKVX NSCLC

Compound	growth (HT29 colon)	growth (SNB-75 CNS)	growth (SNB-19 CNS)	growth (U251 CNS)	growth (PC-3 prostate)	growth (SK-MEL-5 melanoma)	growth (UACC-62 melanoma)	growth (LOX IMVI melanoma)	growth (SK-MEL-28 melanoma)	growth (SN12C renal)	growth (UO-31 renal)	growth (TK-10 renal)	growth (ACHN renal)	growth (CAKI-1 renal)	growth (A498 renal)	growth (CCRF-CEM leukemia)	growth (MOLT-4 leukemia)	growth (SK-MEL-2 melanoma)	growth (EKVX NSCLC)
O=C(Cn1nc(-c2cccc3ccccc23)ccc1=O)NCc1cccc(Cl)c1	43% [50 µM]	74.3% [50 µM]	45.3% [50 µM]	35% [50 µM]	19.6% [50 µM]	5.82% [50 µM] (active)	35.2% [50 µM]	28.6% [50 µM]	56% [50 µM]	46.4% [50 µM]	15.3% [50 µM]	40.7% [50 µM]	28.9% [50 µM]	40.2% [50 µM]	26.8% [50 µM]	43.9% [50 µM]	20.5% [50 µM]		
O=c1cc(CP(=O)(O)O)c2cc(O)c(-c3ccccc3)cc2o1	108%	83.8%	96.8%	100%	98.6%	98.1%	97.8%	99.5%	104%	98.2%	88.2%	106%	98.4%	93%	109%	93.6%		107%	89%
O=C(c1cccc(N2CCOCC2)n1)c1c[nH]c2ccccc12	105%	82%	99.4%	91.7%	83.5%	93.8%	82.8%	93%	98.6%	89.9%	66.9%	120%	86.5%	76%	85.2%	97.2%	100%		76.3%
O=C(c1ccc(Br)cc1)C(Br)C(c1ccc(Cl)cc1)C(c1ccccc1)[N+](=O)[O-] (stereo not drawn)	87.3%	89.4%	93.9%	96.9%	76.5%	86.6%	71.8%	102%	97.7%	101%	79%	103%	102%		87.5%	90.3%	89.7%	110%	79.9%
COc1ccc(C/C(C)=C(\c2ccc(Cl)cc2)c2ccc(OCCN3CCCC3)cc2)cc1	19.6%	88.5%	92.1%	61.1%	77.8%	89.7%	90.8%	82.9%	91.4%	82.7%	66.3%	87.6%	94.8%	83.4%	110%	57.2%	44.6%	96.8%	96.7%
NS(=O)(=O)c1ccc(C(=O)N=Nc2c(O)[nH]c3ccc(Cl)cc23)cc1	99.7%	89%	91.3%	99.7%	97.4%	103%	105%	102%	114%	94.9%	83.8%	115%	107%	92.6%		99.7%	107%	105%	95.8%
CN1C(=O)/C(=C/c2ccc(C(=O)Nc3ncc(Cc4cccc(C(F)(F)F)c4)s3)cc2)SC1=S	55.4%	64.1%	61.5%	67.8%	53.5%	7.19% (active)	11.3%	35%	46.4%	73.4%	51.1%	47.5%	32.4%	22%		7.85% (active)	46.8%	56.7%	37.1%
COCCn1cc(-c2csc(-c3c[nH]c4ccccc34)n2)c2cccnc21	11.6%	20.5%	65.5%	35.5%	29.6%	8.9% (active)	54.8%	34.1%	64.4%	64.3%	44%	34.9%	49.6%		17.7%	36.7%	25.7%	18.3%	31.8%
O=C(O)CCCCCCCCCCN1C(=O)/C(=C2/C(=O)N(CC(=O)O)c3ccc(Br)cc32)SC1=S	100%	92.5%	99.9%	72%	74.8%	81.2%	80.3%	78.2%	104%	86.3%	72.8%	128%	84.2%	83.8%	95.2%	71.4%	34.2%	100%	97.2%
CCOC(=O)C#Cc1c(C(=O)OCC)nnn1[C@@H]1O[C@H](COC)[C@@H](OC)[C@H]1OC	24.9%		97.9%	102%	92.4%	98.3%	93.8%	67%	96.3%	82.5%	29.2%	11.1%	-35.3% (active)		99.1%	27.7%	58.6%	92%	107%
O=C(Oc1ccc2c(c1)sc1nc(-c3ccccc3)[nH]c(=O)c12)C(F)(F)F	75.6%	10.7%	45.6%	28.9%	43.1%	11.6%	11.3%	18.8%	36%	32%	26.1%	61.7%	29%	19.3%	23.6%	21.9%	13.5%	26.6%	58.8%
O=C1C(Cl)=C(Nc2ccccc2)C(=O)c2ccccc21	-75.1% (active)	97.8%	54.2%	-41.8% (active)		-85.3% (active)	-49.8% (active)	-85.5% (active)	-91.9% (active)	-73.5% (active)	-42.5% (active)	172%	-86.5% (active)	-83.6% (active)	46.9%	-10.5% (active)	-20.1% (active)	-65.9% (active)	-91.9% (active)
Nc1nc(N)c2c(n1)NC(c1cccc(Nc3ccnc4cc(C(F)(F)F)ccc34)c1)CC(c1ccc3c(c1)OCO3)=N2 (stereo not drawn)	23.8%		76.5%	56.4%	48.5%	66.4%	90.6%	65.7%	96.3%	81.6%	69.2%	90.1%	102%	59.6%		50.9%	29%	61.6%	76.7%
Cc1nn(C)c2ncnc(N/N=C/c3cccc(O)c3O)c12	62.5%	38.6%	19.7%	15.7%	35.9%	-41.4% (active)	-8.29% (active)	4.98% (active)	11.4%	7.54% (active)	-13.4% (active)	28.7%	4.41% (active)	6.5% (active)	26.6%	-16.7% (active)	3.79% (active)	31.5%	6.94% (active)
COc1cc(/C=C/C(=O)c2cc(OC)c(OC)c(OC)c2)ccc1Oc1nc2c(c(=O)n(C)c(=O)n2C)n1C	-51.1% (active)	31%	18.7%	-81.9% (active)	7.57% (active)	28.9%	-74.1% (active)	-81.1% (active)	-45.3% (active)	11.6%	-92.1% (active)	-8.16% (active)	-21.9% (active)	-47.2% (active)	29.4%	5.81% (active)	2.13% (active)	76.3%	1.98% (active)
CCCC(O)Cn1ncc(C(=O)OCC)c1NC(=O)NCc1cccc(C(F)(F)F)c1 (stereo not drawn)	85.9%	101%	104%	105%	64.7%	93.6%	80.1%	87.5%	105%	93.7%	65%	90.4%	97.7%	83.8%	99%	5.39% (active)	62%		90.5%
Nc1nc(N(Cc2ccccc2)c2ccccc2)c2cn[nH]c2n1	32.3%	56.8%	68.1%	42.6%	74.8%	44.6%	45.7%	53%	63.4%	85.8%	75%	92.2%	71.2%	31.9%	69.9%		62.2%	111%	75.3%
